Compounds with a hit are over-represented: about 3.2% of the library has one in this group of screens.
Vaccinia Venus – qHTS for Stage-Specific Inhibitors of Vaccinia Orthopoxvirus: Venus Reporter Primary qHTS. Vaccinia virus Venus reporter expression, fluorescence. Potency, µM (top dose mostly 36.5 µM), without a hit: at the highest dose activity change, negative = inhibition, usual class: inhibitors. hit rate 0.46% among 330,000. AID 720580, 2013; calls by dose curve; tested in A549 cells; also: nearly all actives have a fitted effect of over 30% in size
Marburg entry inh – qHTS for inhibitors of binding or entry into cells for Marburg Virus; AID 540276, 2011; Potency, µM (titrated, usually from 37.8 µM), without a hit: at the highest dose activity change, negative = inhibition, hits mostly inhibitors; hit rate 1.8% among 300,000; Marburg virus pseudotyped entry inhibition, cell reporter; calls by dose curve; tested in HEK293 cells
Lassa entry inh – qHTS for Inhibitors of binding or entry into cells for Lassa Virus. Potency, µM (top dose mostly 37.9 µM), inactives show at the highest dose activity change, negative = inhibition, actives largely listed as inhibitors. AID 540256, 2011. Lassa virus pseudotype entry inhibition, cell reporter. hit rate 1.2% among 300,000; calls by dose curve; tested in HEK293 cells; also: nearly all actives have a fitted effect of over 50% in size
FMDV antiviral – High Throughput Screening for Foot and Mouth Disease Virus Antivirals | FMDV antiviral cell-based qHTS | Potency, µM (top dose mostly 57.9 µM), inactives show at the top dose activity change, negative = inhibition, actives largely listed as inhibitors | hit rate 1.2% among 410,000 | AID 1159524, 2015; calls by dose curve; tested in HEK293T cells; also: read-out not given here; nearly all actives have a fitted effect of over 45% in size
VACV mCherry inh – qHTS for Stage-Specific Inhibitors of Vaccinia Orthopoxvirus: mCherry Reporter Primary qHTS | Vaccinia virus mCherry reporter infection, fluorescence | AID 720579, 2013 | hit rate 0.63% among 310,000 | Potency, µM (series often up to 36.5 µM), for inactives: at the highest dose activity change, negative = inhibition, usual class: inhibitors; calls by dose curve; tested in A549 cells; also: nearly all actives have a fitted effect of over 35% in size
An asterisk follows results filed as active; i = inactive; ? = inconclusive; . = no result shown; [ ] = remark or other dose. % is scaled to controls: 0 for no effect and ±100 for the full control effect; potency is read from the fitted curve at half-maximal effect.

SMILES	Vaccinia Venus	Marburg entry inh	Lassa entry inh	FMDV antiviral	VACV mCherry inh
COc1ccc(NC(=O)C2(C)Cc3c(-c4cccc(C(N)=O)c4)ccnc3O2)cn1 (stereo not given)	-28%	.	.	-4%	-2%
Nc1ccccc1-[n+]1c(-c2ccccc2)cc(-c2ccccc2)cc1-c1ccccc1	-17%	8.9µM*	?	?	-25%
Cc1nonc1CC(=O)N1CCc2c([nH]c3ccccc23)C1c1ccccc1F (stereo not given)	-17%	?	-13%	12%	-16%
O=C(/C=C/c1ccncc1)c1ccc2c(c1)OCCO2	-22%	14µM*	?	28µM*	-8%
CCC(=O)N(CCC(Cc1ccccc1)c1ccc2c(c1)OCO2)Cc1ccccc1F (stereo not given)	?	13µM*	?	?	?
COc1cc(OC)cc(-c2cc3nc(C)c(CCC(=O)NCc4ccccc4)c(C)n3n2)c1	-25%	11µM*	8.9µM*	5.6µM*	?
Cn1c(-c2ccccc2)c(C(=O)CCl)c2ccccc21	-22%	?	-27%	10µM*	-27%
CN(c1cccc(NC(=O)c2ccc(C(C)(C)C)cc2)c1)S(C)(=O)=O	-20%	?	?	?	i
Cc1nn(-c2ccccc2)c(N2CCCC2)c1/C=N/NC(=O)c1cc(-c2ccccc2)nc2ccccc12	3%	?	-29%	?	-15%
CCc1ccc(NC(=O)C2CCN(c3ncnc4c3nc3n4CCCCC3)CC2)cc1	-9%	8%[46.1 µM]	-30%[46.1 µM]	?	-4%
COc1ccc(-c2n[nH]c(C)c2-c2ccc(Cl)cc2)c(O)c1	?	-14%	?	?	.
Cc1ccc(OCCSc2nc3ccc(NC(=O)c4ccc5c(c4)OCO5)cc3s2)cc1	11µM*	-2%[46.1 µM]	-27%[46.1 µM]	?	?
O=C(CN1CCCC1)Nc1ccc(Oc2ccc(NC(=O)CN3CCCC3)cc2)cc1	-7%	2.1µM*	13µM*	-14%	i
C[C@H]1CN(CCc2ccccc2)C(=O)[C@@H]1CC(=O)NCc1ccccc1	0%	.	.	44%	-5%
CCC1CN(Cc2ccc(COC)o2)Cc2cc(OC)ccc2O1 (stereo not given)	-3%	.	.	-7%	-6%
CCOc1ccc(CC(=O)Nc2nnc3n2CCS3)cc1	3%	.	-9%[46.1 µM]	16%	-3%
CNS(=O)(=O)c1cccc(C(=O)OCC(=O)c2cc(C)n(-c3ccc4c(c3)OCO4)c2C)c1	-23%	-2%	-3%	12%	.
CCCOc1ccc(C(=O)N/N=C/c2c[nH]c3ccc(Br)cc23)cc1	-16%	-15%[46.1 µM]	?	-11%	-25%
CCOC(=O)CN1C(=O)NC(c2cccc(F)c2)C(C(C)=O)=C1C (stereo not given)	.	13%[14.2 µM]	.	.	.
N#Cc1ccc(NC(=O)c2ccc3c(c2)nnn3C2CCCC2)cc1	1%	.	17%[46.1 µM]	-15%	-6%
C=CCOc1cccc(C(=O)/C=C2/C(=O)Nc3ccccc32)c1	.	.	.	28µM*	.
CC(=O)N1CCN(C2=Nc3cccc4cccc2c34)CC1	8%	-11%	27%	.	1%
O=C(C[n+]1ccccc1Br)c1ccc(F)cc1	-9%	.	.	.	-13%
COc1ccccc1-c1cc(C(=O)N/N=C/c2ccc(C)o2)c2ccccc2n1	-17%	?	?	-16%	-16%
COc1ccc(-c2csc(C(C)(NC(C)=O)c3ccccc3)n2)cn1 (stereo not given)	4%	.	.	-10%	i
SMILES	Vaccinia Venus	Marburg entry inh	Lassa entry inh	FMDV antiviral	VACV mCherry inh
Cc1cc2c([nH]c3ccccc32)c2c1OC(C)(C)C=C2	-26%	.	.	56%	-26%
O=C(/C=C/c1ccccc1)c1ccc2c(c1)OCO2	.	.	.	0%	.
CN(C)CCCNc1nccc(N2CCN(C)CC2)n1	-10%	.	.	.	-6%
Cc1ccc(SC2=C(Sc3ccc(C)cc3)C(=O)c3ccccc3C2=O)cc1	6%	2%[46.1 µM]	11%[46.1 µM]	25µM*	-6%
Nc1ncnc2c(C3OC(CO)C(O)C3O)c[nH]c12 (stereo not given)	0.25µM*	?	?	0%	0.28µM*
C=CCOc1ccc(/C(O)=C2\C(=O)C(=O)N(CCN(C)C)[C@@H]2c2cccs2)cc1	.	7%[46.1 µM]	.	.	.
CCN(Cc1ccccc1)C(=O)c1cc2ccc3cccnc3c2[nH]1	-29%	.	?	-15%	?
CN(C)CCCNc1nccc(-c2c(-c3ccc(F)cc3)nn3cc(C(F)(F)F)ccc23)n1	.	.	22µM*	.	.
CC(c1ccco1)N(C(=O)C12CC3CC(CC(C)(C3)C1)C2)c1ccccn1 (stereo not given)	-3%	?	11µM*	16%	.
Cc1nn(-c2ccccc2)c(Cl)c1C(=O)N1CCN(c2ncnc3c2cnn3-c2ccccc2)CC1	?	13µM*	13µM*	6.3µM*	.
CCCn1c2ccccc2c2nnc(SC(CC)C(=O)Nc3cc(C)on3)nc21 (stereo not given)	?	13µM*	?	-22%	.
O=C1N(c2ccccc2)C[C@@H]2C[C@@H](c3cc4ccccc4o3)N3CCC[C@@]123	?	?	?	-29%	0.89µM*
c1ccc(-c2cnc(-c3cccnc3)o2)cc1	-17%	?	1%	33%	-5%
Cn1c(/C=C/c2ccc(Br)cc2)c([N+](=O)[O-])c(=O)n(C)c1=O	?	?	?	16µM*	13µM*
CC(C)(C)NC(=O)CN1CCCN(C(=O)COc2ccc(Cl)c3ccccc23)CC1	-13%	-2%	?	-10%	?
C#CCCCON=C1C[C@@H](O)[C@H](O)[C@H]2[C@@H]3C(=O)N(C[C@@H]4CCCO4)C(=O)[C@@H]3CC[C@H]12	.	4%[14.2 µM]	-11%[14.3 µM]	.	.
Cc1cccc(C)c1NC(=O)CN(c1c(C)cccc1C)S(C)(=O)=O	-6%	.	.	5%	i
CC1CCCC=CC2CC(O)CC2C(O)/C=C\C(=O)O1 (stereo not given)	.	0.4µM*	.	.	.
Cc1ccc(C(=O)Cn2c(=N)n(N)c3ccccc32)cc1	.	.	.	40µM*	.
CCOC(=O)c1c(C)sc2c1N(C(=O)CCl)c1cc(Cl)ccc1S2	-30%	?	?	10µM*	?
CCOc1ccccc1NC(=O)c1nc(S(=O)(=O)Cc2ccccc2F)ncc1Cl	-8%	.	.	.	21%
COc1ccc(OC)c(NC(=O)CSc2ncnc3c2cnn3-c2ccccc2Cl)c1	.	1.8µM*	?	7.9µM*	.
CC1CCCCN1C(=O)Cc1ccc(Cl)cc1 (stereo not given)	-7%	19%[46.1 µM]	19%	0%	-12%
Cc1nc(-c2ccc(NC(=O)c3ccccc3C)cc2)cs1	?	?	?	-5%	?
